Test results from the supplement of paper PMC11732987, “Enantioselective OTUD7B fragment discovery through chemoproteomics screening and high-throughput optimisation” (Communications Chemistry, 2025).

Assays:
Experiment in all cases: log2 ratio of Biotin-Ahx-Ub-VS probe labelling (fragment/DMSO); higher = less target engagement (more negative = stronger competition), active = hit call of the paper (q ≤ 0.05, log2 ratio ≤ -1)
Conditions in all cases: compound concentration: 200 uM; treatment time: 3 h
[1] = target: USP34 (UniProt Q70CQ2)
In short: (§1)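 Labelled DUBs from HEK293T lysate were NeutrAvidin-enriched, digested with LysC and trypsin, and run by diaPASEF LC-MS/MS. Before that, each 495 µg sample in Tris/CHAPS/IGEPAL buffer with protease inhibitors was treated in triplicate with fragment at 200 µM or vehicle for 3 h, then with Biotin-Ahx-Ub-VS at 0.5 µM final for 1 h. Values are average log2 ratios of fragment over vehicle by unpaired t-test, based on global-median-normalised Spectronaut label-free quantities from proteins with ≥2 unique peptides.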

[2] = target: T1, USP36 (UniProt Q9P275)
T1 sequence (whole entry): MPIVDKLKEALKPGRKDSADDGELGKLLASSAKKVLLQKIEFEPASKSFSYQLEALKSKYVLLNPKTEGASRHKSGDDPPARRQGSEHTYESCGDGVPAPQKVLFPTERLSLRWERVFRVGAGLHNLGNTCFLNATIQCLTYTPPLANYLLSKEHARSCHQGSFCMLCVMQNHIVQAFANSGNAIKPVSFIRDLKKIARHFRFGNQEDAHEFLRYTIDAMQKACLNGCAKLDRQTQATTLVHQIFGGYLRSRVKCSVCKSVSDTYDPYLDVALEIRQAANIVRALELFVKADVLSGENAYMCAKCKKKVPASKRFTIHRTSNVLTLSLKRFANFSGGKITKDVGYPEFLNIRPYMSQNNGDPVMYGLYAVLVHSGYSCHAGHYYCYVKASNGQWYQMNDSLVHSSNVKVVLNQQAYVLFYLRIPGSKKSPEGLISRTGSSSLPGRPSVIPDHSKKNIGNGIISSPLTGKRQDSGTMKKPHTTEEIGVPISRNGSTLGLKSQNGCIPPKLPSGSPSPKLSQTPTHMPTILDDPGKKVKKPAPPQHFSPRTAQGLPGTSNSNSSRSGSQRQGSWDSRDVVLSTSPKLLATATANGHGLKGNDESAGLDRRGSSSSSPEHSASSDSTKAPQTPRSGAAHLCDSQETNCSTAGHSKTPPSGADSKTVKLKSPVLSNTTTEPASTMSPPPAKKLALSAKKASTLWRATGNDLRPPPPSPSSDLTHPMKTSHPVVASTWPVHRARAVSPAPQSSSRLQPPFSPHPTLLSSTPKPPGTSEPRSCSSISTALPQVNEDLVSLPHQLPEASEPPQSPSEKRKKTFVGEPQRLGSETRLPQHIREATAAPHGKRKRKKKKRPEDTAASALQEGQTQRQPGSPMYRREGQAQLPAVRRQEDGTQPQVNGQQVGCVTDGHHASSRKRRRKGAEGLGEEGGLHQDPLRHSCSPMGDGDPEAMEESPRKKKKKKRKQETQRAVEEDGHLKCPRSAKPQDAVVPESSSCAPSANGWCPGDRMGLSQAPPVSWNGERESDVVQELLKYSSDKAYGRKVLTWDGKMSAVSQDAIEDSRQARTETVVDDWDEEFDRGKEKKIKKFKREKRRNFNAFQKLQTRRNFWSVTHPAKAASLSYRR
In short: as §1

[3] = target: T2, USP38 (UniProt Q8NB14)
T2 sequence (whole entry): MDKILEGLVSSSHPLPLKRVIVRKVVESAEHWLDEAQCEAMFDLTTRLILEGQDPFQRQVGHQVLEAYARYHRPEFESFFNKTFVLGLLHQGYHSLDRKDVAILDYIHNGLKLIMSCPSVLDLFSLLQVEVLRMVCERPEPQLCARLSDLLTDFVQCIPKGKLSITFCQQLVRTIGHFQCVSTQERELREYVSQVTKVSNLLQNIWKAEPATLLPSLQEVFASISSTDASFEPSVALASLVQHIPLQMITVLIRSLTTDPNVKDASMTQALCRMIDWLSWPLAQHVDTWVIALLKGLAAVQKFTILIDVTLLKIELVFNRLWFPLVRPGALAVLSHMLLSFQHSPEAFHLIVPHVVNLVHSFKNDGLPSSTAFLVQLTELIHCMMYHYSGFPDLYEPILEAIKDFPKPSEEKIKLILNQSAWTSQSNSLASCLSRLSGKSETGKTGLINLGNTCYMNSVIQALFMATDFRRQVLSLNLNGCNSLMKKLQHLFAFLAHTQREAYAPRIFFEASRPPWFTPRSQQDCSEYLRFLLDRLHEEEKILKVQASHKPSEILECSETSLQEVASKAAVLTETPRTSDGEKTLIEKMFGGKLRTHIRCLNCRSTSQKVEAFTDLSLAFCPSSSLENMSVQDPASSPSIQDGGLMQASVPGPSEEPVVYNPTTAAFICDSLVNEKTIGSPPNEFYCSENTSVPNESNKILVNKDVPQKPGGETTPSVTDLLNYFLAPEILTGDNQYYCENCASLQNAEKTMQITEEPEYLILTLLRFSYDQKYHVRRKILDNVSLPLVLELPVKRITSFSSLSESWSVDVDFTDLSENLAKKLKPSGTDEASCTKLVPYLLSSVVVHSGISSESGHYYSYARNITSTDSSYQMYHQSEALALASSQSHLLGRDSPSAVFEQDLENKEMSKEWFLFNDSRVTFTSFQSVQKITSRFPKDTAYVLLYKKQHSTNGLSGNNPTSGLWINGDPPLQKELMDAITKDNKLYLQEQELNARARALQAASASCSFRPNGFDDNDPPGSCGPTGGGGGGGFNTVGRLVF
In short: as §1

[4] = target: T3, USP39 (UniProt Q53GS9)
T3 sequence (whole entry): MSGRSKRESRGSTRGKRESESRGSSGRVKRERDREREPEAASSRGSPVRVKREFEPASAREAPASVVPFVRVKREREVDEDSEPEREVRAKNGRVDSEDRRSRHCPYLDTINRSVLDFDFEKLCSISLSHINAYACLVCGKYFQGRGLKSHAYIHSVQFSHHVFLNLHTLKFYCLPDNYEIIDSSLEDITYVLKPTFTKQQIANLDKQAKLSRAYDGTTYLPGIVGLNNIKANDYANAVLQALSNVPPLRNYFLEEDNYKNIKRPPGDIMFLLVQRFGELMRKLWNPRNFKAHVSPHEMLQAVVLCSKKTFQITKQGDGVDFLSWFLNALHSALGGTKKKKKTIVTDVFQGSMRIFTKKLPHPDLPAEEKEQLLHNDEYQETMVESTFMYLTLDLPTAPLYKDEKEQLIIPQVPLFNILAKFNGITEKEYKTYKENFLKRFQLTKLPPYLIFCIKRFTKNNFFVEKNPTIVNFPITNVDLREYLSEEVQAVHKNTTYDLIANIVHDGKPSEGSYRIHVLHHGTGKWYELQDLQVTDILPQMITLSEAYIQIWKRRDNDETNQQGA
In short: as §1

[5] = target: T4, USP4 (UniProt Q13107)
T4 sequence (whole entry): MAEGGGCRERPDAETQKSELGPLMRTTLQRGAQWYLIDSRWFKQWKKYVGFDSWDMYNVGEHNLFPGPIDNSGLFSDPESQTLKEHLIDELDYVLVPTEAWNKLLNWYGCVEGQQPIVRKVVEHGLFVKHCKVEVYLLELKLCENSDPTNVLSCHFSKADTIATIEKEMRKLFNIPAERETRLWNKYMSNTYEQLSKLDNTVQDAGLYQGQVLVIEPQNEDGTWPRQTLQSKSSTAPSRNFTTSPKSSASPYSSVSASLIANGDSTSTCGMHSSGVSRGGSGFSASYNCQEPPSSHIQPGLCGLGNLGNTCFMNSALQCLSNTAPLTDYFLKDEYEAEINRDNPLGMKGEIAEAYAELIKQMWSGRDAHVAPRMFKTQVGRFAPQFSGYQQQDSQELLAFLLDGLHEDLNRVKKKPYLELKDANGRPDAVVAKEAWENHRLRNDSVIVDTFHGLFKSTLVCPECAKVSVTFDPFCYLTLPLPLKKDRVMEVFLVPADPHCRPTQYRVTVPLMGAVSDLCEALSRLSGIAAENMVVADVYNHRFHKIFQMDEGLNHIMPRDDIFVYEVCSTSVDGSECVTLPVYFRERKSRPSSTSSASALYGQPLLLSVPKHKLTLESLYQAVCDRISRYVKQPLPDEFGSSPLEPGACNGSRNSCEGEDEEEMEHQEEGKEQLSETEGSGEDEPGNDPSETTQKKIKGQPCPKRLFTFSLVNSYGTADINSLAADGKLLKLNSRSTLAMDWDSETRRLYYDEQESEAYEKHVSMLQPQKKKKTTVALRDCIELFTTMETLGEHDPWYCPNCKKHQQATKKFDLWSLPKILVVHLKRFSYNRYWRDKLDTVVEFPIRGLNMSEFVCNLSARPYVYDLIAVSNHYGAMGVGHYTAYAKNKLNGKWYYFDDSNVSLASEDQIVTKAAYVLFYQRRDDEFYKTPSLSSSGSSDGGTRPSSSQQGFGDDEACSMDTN
In short: as §1

Measured: log2 ratio of Biotin-Ahx-Ub-VS probe labelling

USP34, sequence (Q70CQ2 whole entry, the tested form may be a part): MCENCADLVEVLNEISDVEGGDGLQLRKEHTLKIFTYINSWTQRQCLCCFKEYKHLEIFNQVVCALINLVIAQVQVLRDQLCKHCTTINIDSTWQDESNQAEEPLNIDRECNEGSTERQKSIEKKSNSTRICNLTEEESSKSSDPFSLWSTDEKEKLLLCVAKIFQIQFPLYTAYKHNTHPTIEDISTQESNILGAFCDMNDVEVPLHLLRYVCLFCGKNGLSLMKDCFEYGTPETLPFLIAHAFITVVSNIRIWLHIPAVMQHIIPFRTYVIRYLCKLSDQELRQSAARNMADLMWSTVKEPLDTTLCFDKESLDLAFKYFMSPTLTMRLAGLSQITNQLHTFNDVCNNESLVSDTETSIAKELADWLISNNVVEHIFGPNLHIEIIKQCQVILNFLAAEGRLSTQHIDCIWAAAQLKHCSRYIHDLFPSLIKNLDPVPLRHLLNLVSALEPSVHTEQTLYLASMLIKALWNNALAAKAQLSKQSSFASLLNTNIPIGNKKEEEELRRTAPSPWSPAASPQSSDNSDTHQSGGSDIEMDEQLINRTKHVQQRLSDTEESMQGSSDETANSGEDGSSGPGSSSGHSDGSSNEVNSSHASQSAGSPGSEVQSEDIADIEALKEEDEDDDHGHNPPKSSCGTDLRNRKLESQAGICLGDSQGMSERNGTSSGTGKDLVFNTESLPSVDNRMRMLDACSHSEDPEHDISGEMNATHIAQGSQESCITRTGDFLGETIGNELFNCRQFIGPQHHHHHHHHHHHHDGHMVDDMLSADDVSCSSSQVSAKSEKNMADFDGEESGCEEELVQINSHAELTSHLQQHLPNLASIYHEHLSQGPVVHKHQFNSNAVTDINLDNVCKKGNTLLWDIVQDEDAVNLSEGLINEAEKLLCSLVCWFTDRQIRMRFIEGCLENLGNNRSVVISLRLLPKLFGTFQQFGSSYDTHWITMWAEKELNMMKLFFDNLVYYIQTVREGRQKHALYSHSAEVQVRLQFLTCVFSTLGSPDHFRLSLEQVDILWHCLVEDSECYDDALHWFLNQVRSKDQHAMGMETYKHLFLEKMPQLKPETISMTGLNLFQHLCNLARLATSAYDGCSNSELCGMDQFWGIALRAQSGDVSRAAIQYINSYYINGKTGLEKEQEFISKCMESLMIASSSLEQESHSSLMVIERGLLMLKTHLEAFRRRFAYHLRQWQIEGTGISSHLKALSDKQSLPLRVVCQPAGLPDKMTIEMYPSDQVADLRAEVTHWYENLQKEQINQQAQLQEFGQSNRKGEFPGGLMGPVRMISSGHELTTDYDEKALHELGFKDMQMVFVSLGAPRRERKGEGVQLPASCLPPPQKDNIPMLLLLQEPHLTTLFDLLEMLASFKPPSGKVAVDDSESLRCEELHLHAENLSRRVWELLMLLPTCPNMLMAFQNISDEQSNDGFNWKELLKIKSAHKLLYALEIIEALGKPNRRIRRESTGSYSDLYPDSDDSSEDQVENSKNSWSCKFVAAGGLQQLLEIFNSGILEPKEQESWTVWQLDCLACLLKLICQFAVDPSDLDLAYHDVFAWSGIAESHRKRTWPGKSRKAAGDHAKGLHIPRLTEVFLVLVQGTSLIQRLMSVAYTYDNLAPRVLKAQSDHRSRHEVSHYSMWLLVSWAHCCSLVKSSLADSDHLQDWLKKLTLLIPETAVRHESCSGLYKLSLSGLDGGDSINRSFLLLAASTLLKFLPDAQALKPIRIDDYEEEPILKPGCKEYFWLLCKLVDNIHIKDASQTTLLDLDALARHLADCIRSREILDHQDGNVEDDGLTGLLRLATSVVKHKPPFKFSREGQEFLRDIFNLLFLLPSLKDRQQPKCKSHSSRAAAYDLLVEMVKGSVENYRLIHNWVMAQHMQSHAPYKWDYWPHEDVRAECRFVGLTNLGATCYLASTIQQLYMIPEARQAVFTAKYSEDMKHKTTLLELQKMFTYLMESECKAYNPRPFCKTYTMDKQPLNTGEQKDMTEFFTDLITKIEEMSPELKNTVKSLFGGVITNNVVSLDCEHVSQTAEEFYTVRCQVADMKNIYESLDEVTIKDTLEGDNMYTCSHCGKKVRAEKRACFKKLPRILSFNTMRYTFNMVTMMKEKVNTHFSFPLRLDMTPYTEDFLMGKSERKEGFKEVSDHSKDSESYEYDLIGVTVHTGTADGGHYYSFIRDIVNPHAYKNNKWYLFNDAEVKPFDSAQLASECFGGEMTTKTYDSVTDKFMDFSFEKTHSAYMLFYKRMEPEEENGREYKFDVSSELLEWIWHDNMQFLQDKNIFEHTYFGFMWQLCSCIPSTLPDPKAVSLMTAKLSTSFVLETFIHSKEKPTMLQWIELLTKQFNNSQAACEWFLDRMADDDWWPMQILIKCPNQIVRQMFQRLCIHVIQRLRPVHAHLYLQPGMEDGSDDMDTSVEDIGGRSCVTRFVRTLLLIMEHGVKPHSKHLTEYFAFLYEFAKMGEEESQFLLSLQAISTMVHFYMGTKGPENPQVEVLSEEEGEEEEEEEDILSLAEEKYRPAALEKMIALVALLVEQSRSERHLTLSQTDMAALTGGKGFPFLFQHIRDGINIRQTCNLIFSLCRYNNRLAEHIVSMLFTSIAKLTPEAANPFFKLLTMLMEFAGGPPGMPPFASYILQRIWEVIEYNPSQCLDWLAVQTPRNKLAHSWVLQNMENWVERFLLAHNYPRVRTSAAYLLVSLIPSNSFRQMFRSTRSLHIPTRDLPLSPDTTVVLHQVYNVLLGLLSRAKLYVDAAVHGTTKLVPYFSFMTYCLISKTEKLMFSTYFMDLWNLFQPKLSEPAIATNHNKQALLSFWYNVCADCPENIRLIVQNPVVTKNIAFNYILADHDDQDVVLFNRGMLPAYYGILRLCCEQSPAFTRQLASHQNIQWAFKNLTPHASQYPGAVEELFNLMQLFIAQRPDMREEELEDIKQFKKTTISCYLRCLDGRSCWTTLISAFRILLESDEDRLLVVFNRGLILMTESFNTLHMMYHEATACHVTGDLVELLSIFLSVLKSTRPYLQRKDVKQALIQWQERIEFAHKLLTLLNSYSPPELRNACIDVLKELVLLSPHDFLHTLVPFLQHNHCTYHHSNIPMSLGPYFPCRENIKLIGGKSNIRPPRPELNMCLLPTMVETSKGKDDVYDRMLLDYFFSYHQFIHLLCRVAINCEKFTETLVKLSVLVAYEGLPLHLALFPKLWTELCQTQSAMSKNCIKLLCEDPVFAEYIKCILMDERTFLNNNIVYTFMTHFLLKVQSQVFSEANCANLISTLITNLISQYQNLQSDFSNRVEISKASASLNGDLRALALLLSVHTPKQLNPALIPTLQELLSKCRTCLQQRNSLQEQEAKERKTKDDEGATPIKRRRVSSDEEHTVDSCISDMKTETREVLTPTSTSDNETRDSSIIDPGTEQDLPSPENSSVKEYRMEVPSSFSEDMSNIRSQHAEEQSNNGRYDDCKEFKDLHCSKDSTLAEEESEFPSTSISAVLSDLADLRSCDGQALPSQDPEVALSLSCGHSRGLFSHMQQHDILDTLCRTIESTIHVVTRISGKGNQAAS

O=C(CCl)N1CCC(C(=O)N2CCCCCC2)CC1
inactive: [1] -0.0554 | [2] -0.258 | [3] -0.135 | [4] -0.143 | [5] 0.128
